# Positions count from the first letter of the chain named. The full ranking holds about 24,000 sequences; the median of “enrichment r” is about 0.99, and the highest 2% start at about 3.7. What follows is part of a selection rich in the highest values, with near analogues and random picks from the rest.
# T1: UNK ZnF1-3 (human, UniProt Q9C0B0 31-174)
# T1 sequence: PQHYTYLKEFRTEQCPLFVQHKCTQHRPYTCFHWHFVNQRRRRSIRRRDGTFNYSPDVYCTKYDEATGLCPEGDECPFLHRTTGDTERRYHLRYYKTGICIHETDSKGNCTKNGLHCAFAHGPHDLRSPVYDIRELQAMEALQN
# B1: chr1:93299114:93299115:+_ENSG00000122406_ENST00000370321|hu_hu|motif|central (ssRNA)
# RNA: GGGAGUUCUACAGUCCGACGAUCUUGUAUCACCAAGCGUUUCCGAGCAUAAUAAUCAGUUUUACCCUCUCGUCGUCUUCGGAAUUUCACUUGGUAUCUCUUAAAGUAGGCCUUAUUCUUAACAACUUUAACAAACCCCAUCCUCAACAGAGGAUUGAGCAUCA
# B2: chr3:32335226:32335227:+_ENSMUSG00000027665_ENSMUST00000108243|mus_mus|motif|central (ssRNA)
# RNA: GGGAGUUCUACAGUCCGACGAUCGGCCUCUCUGAACAGUUCAUGUUUGAUGGUGACGAGUGUGGCCUCACGGAGGCAUUCGGAAGUCACUAUCAUUCCAUUGGGGAGUAAACAUUCCACUAGGAUUCGUGGGGGCAUCAAGUGCAACAGAGGAUUGAGCAUCA
# B3: chr7:54825262:54825263:-_ENSG00000132432_ENST00000352861|hu_hu|hu_hu_hu_mus_False|48_78 (ssRNA)
# RNA: GGGAGUUCUACAGUCCGACGAUCCUGCCGGCUGGGCUCCACAAACUGCAUUACCUGCAUGACUGCCGUUGGAUGGCGGAUUGAGAGUGCCAGGGACCGUAGCUCAGGAGAGAACCGAGCCCAACGGAACCGGAAGCUGGCAACCAACAGAGGAUUGAGCAUCA
# B4: 93048056_93048176_2666_3pUTR_ENSMUSG00000020964_ENSMUST00000021347|mouse|control|control (ssRNA)
# RNA: GGGAGUUCUACAGUCCGACGAUCCACUGAGAGUUGUCAUUCCGUAUGGCACUGAAACAAACAUUCACUGCAGCUCUGCCGAGAGCCGCGCAUCCCUGAAAAGGAAGGCAGCAGGUUCUAAGCAGCUUCUGGGAUUCAACACGCCAACAGAGGAUUGAGCAUCA
# B5: chr17:56552419:56552420:-_ENSMUSG00000013236_ENSMUST00000086828|mus_mus|mus_mus_mus_hu_False|1_88 (ssRNA)
# RNA: GGGAGUUCUACAGUCCGACGAUCAAAAAAUACACUAUUUAAAAAAAAAAGAAAAAAACGGGAUACAGUUACACUGAGAGUUUUAAAAGAAAGCUGGAUUCUGGUCCCAGCCCAGUGUCCCCAGGCUGCAGAGCGGGGCAGAGGCAACAGAGGAUUGAGCAUCA
# B6: chrX:165757501:165757502:-_ENSMUSG00000031352_ENSMUST00000112115|mus_mus|FALSE|FALSE (ssRNA)
# RNA: GGGAGUUCUACAGUCCGACGAUCAGCAGGAGAAGAUGCUGAGGCACCCAUGGCUGGAAUCACAGGGGUCACUCCCAAUCUAAAAUACCCAGCAAAACGGGAGGCAAGGAGCGGCGAAGGGCAGGAAGCCACCAGUGUUGCCUUCAACAGAGGAUUGAGCAUCA
# B7: chr17:56552419:56552420:-_ENSMUSG00000013236_ENSMUST00000086828|mus_mus|mus_mus_mus_hu_False|88_98 (ssRNA)
# RNA: B5 RNA with U38A, U39A, C138A, A139G, G143C
# B8: chr17:56552419:56552420:-_ENSMUSG00000013236_ENSMUST00000086828|mus_mus|mus_mus_mus_hu_False|18_88 (ssRNA)
# RNA: GGGAGUUCUACAGUCCGACGAUCAAAAAAUACACUAUUUAAAAAAAAAAGAAAAAAACGGGAUACAGUUACACUGAGAGUUUUAAAAGAAAGCUGGAUUCUGGUCCCAGCCCAGUGGCAGGCAGGGGCAGAGCGGGGAGGAGCCAACAGAGGAUUGAGCAUCA
# B9: chr17:56552419:56552420:-_ENSMUSG00000013236_ENSMUST00000086828|mus_mus|mus_mus_mus_hu_False|48_88 (ssRNA)
# RNA: B5 RNA with G88A, G92A, C93U, U94A, G95A, C138A, A139G, G143C
# B10: chr14:92628060:92628061:+_ENSG00000165934_ENST00000298875|hu_hu|motif|central (ssRNA)
# RNA: GGGAGUUCUACAGUCCGACGAUCUUGACAUCAUGUCCUUUAUACAAUGGCAUAUUGUUCAUAUAAAAGGUCUCUUAUCCGGUAAAAAUCUUGACAAAGGCAGCCUUCUAAUCCAAUGCGUCCAGUUUCCGUUCUGCGGACUGCCAACAGAGGAUUGAGCAUCA
# B11: chr17:32333828:32333829:-_ENSMUSG00000024002_ENSMUST00000121285|mus_mus|FALSE|FALSE (ssRNA)
# RNA: GGGAGUUCUACAGUCCGACGAUCUACAGUACAGCCACAGUCACACACUACCCACAGCGCAGUGGGAGCCGCCGCUCACUGAGGAGACGAUCACACCAUUUGGAGAUAAGCAGUGCCACUGUGUCUGAGGAGAAGAGAGUUAAACAACAGAGGAUUGAGCAUCA
# B12: chr17:88387627:88387628:+_ENSMUSG00000005370_ENSMUST00000005503|mus_hu|motif|central (ssRNA)
# RNA: GGGAGUUCUACAGUCCGACGAUCAAAAUCAUCUCCAAAAAAAGUCUUCGUAAUGCAAGGAUGGCGUGAUCCUUUAAGCUCGGAGAAGGGGGGGGUAUCUUCCGGCAACAGAAUUACUGGGCGACACAUAGGACCAUCACCCCCCAACAGAGGAUUGAGCAUCA
# B13: chr8:26941818:26941819:-_ENSMUSG00000031575_ENSMUST00000166078|mus_mus|FALSE|FALSE (ssRNA)
# RNA: GGGAGUUCUACAGUCCGACGAUCACUAGCAGACACAGCACUGCUUUGUUUCUGGUUGUCAUAAGCAGGACCAAUAUUACUAAGAUCCUGAUCCAAAAGUCCAAACUUGGGGUAAUCUUCUUCUGGGUCUUUGCUUCCUGGGUCCAACAGAGGAUUGAGCAUCA
# B14: chr1:163117127:163117128:-_ENSG00000143248_ENST00000313961|hu_mus|hu_hu_hu_mus_False|58_98 (ssRNA)
# RNA: GGGAGUUCUACAGUCCGACGAUCUGCUACAAAGGAUGGAGGAAAUAUCACAGGGCAACUUUUGGAAGCCUGACCAGAUUACUACUUGAUUAGCUCCUUAUAAAAUUCAGAGCGCACAAAGCGGGGCAGAGAAUCCUUCUCCAUCAACAGAGGAUUGAGCAUCA
# Molecular target: T1, UNK ZnF1-3
# Test: nsRBNS (natural sequence RNA bind-n-seq); RBNS binding buffer (assumed for nsRBNS): 25 mM Tris pH 7.5, 150 mM KCl, 3 mM MgCl2, 0.01% Triton X-100, 500 ug/ml BSA, 20 U/ml SUPERase-In, 4 C; UNK is unkempt and MSI1 is Musashi-1; names of the RNAs are library labels; protein concentration not given here; high values mean tight binding
row,Binder,binding signal [enrichment R]
1,B1,0.572
2,B2,1.05
3,B3,1.55
4,B4,0.952
5,B5,7.19
6,B6,1.75
7,B7,16
8,B8,9.03
9,B9,16.3
10,B10,0.899
11,B11,1.36
12,B12,1.58
13,B13,0.761
14,B14,1.55

# Reference: publication PMC12136788
